Inconclusive results are not listed. Calls of active or inactive are those of the source. Unless noted, the call rests on the fitted dose curve.
What was measured:
[1] = target: Estrogen receptor (Homo sapiens) (UniProt P03372); assay: qHTS assay for small molecule agonists of estrogen receptor alpha signaling (AID 588514); further: nearly all actives have a fitted effect of over 70% in size; further: potency means the concentration at half of the fitted maximal effect;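 on activation: 0% = vehicle only and 100% = reference agonist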
Method in brief: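 Cells were plated at 5000/well, incubated 4 hrs at 37 C, dosed with compound titration series, incubated 18 hrs at 37 C, loaded with CCF4 dye for 2 hrs at RT, then fluorescence was read.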

[2] = target: Peroxisome proliferator-activated receptor delta (Homo sapiens) (UniProt Q03181); assay: qHTS assay for small molecule agonists of peroxisome proliferator-activated receptor delta signaling (AID 588534);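 further: 0% = DMSO basal wells and 100% = positive control agonist at 10 µM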
Method in brief: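 Fluorescence from CCF4 substrate cleavage by beta-lactamase reporter, read 2 hrs at RT, measured agonist activity. Compounds were tested with 18 hrs exposure at 37 C. Concentration-response data fitted to Hill equation.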

[3] = target: Vitamin D3 receptor (Homo sapiens) (UniProt P11473); assay: qHTS assay for small molecule antagonists of vitamin D receptor signaling (AID 588541);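 further: receptor activated by calcitriol during compound treatment; series mostly up to about 77 µM; on the % scale 0 is the no-effect control and ±100 the full control effect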
Method in brief: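 VDR-UAS-bla HEK293T cells (2000/well, 2% charcoal-stripped FBS) were treated with titrated compounds plus 1-alpha,25-dihydroxyvitamin D3 (50 nM or 3 nM final) for 16 h at 37 C. CCF4 beta-lactamase fluorescence was read; Hill fits gave IC50.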

[4] = qHTS assay for small molecule agonists of retinoid X receptor alpha signaling (AID 588544); conditions: HEK293T RXRa-UAS-bla, beta-lactamase reporter, 18 h; 530 nm emission;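 on activation: 0% = DMSO basal wells and 100% = reference agonist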
[5] = target: Retinoic acid receptor RXR-alpha (Homo sapiens) (UniProt P19793); assay: as above
[6] = qHTS assay for small molecule antagonists of retinoid X receptor alpha signaling (AID 588546; active means well fitted inhibition curve with a large enough effect in the signal ratio, with a control signal flat, not every such curve was filed as active; the % refers to the signal ratio;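 further: cells stimulated with 9-cis-retinoic acid as agonist; on the % scale 0 is the no-effect control and ±100 the full control effect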); conditions: HEK293T RXRa-UAS-bla, beta-lactamase ratio, antagonist mode; measured here: W530 green channel, cytotoxicity proxy
Method in brief: (§1)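 Beta-lactamase reporter inhibition, read as CCF4 fluorescence ratio (ex 405, em 460/530 nm) after 2 h at RT. HEK293T UAS-bla cells, 2500/well, were stimulated with 9-cis-RA at 500 or 100 nM final alongside test compound for 18 h at 37 C.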

[7] = target: Retinoic acid receptor RXR-alpha (Homo sapiens) (UniProt P19793); assay: as above; conditions: HEK293T RXRa-UAS-bla, beta-lactamase ratio, antagonist mode
Method in brief: as §1

[8] = qHTS assay for small molecule activators of the p53 signaling pathway (AID 651743; active means well fitted activation curve with a large enough effect in the signal ratio, not every such curve was filed as active; the % refers to the signal ratio; further: series mostly up to about 92 µM; % of control where 0% means no effect); conditions: HCT-116 p53RE-bla, beta-lactamase FRET ratio, 16 h; activation: stronger effect = higher value
Method in brief: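 Cell-based beta-lactamase reporter (p53 response elements, HCT-116 background). After a 5-hour preincubation, cells received compound for 16 hours at 37 C; substrate development ran 2 hours at room temperature.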

[9] = qHTS assay for small molecule activators of the nuclear factor-kappa B (NF-kB) signaling pathway (AID 651749; active means well fitted activation curve with a large enough effect in the signal ratio; the % refers to the signal ratio; further: series mostly up to about 77 µM; % of control where 0% means no effect); conditions: NF-kB-bla ME-180 cells, beta-lactamase FRET ratio, 16 h; activation: stronger effect = higher value
Method in brief: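 Screening used 2,000 ME-180 reporter cells per well exposed to pinned compound (23 nL) or DMSO; after 16 hr at 37C, beta-lactamase expression under NF-kB control was assessed through FRET.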

[10] = qHTS assay for environmental chemicals that activate the Aryl hydrocarbon Receptor (AhR) signaling pathway (AID 651777; active means well fitted curve in the direction sought with a large enough effect; an effect the other way counts as inactive or inconclusive; further: % of control where 0% means no effect; nearly all actives have a fitted effect of over 15% in size); conditions: 1A2-DRE human hepatoma cells, luciferase, 24 h; activation: stronger effect = higher value
Method in brief: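 Stable CYP1A2 promoter/DRE-luciferase human hepatoma line treated 24 hr; One-Glo luminescence, 30 min RT.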

[11] = target: Peroxisome proliferator-activated receptor alpha (Homo sapiens) (UniProt Q07869); assay: qHTS assay for small molecule agonists of the peroxisome proliferator-activated receptor alpha (PPARalpha) signaling pathway (AID 651778; active means well fitted curve in the direction sought with a large enough effect; an effect the other way counts as inactive or inconclusive; further: % of control where 0% means no effect); conditions: PathHunter PPARalpha complementation, chemiluminescence, 6 h; max response: stronger effect = higher value
Method in brief: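 Cells plated at 2,000/well and held overnight at 37 C, 5% CO2, then compound added by pin tool for 6 hr; after PathHunter detection reagent and 60 min at room temperature, chemiluminescence from enzyme complementation was read.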

[12] = qHTS assay for small molecule agonists of the antioxidant response element (ARE) signaling pathway measured by Nrf2-dependant transcriptional activity (AID 720636; active means well fitted curve in the direction sought with a large enough effect in the repeat runs; an effect the other way counts as inactive or inconclusive;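 further: HepG2 cells with an ARE-driven luciferase reporter; % of control where 0% means no effect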)
Method in brief: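 Reporter gene assay, HepG2 ARE-luc: 16 hr compound, 37 C, 5% CO2; read-out luciferase luminescence.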

[13] = qHTS assay for small molecule agonists of the antioxidant response element (ARE) signaling pathway measured by Nrf2-dependant transcriptional activity - cell viability counter screen (AID 720653; active means well fitted curve in the direction sought with a large enough effect in the repeat runs; an effect the other way counts as inactive or inconclusive; further: potency means the concentration at half of the fitted maximal effect; on max response: on the % scale 0 is the no-effect control and ±100 the full control effect); conditions: ARE-bla HepG2 viability, CellTiter-Glo ATP luminescence, 16 h; max response: stronger effect = lower value
Method in brief: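 ARE-bla HepG2 cells (2,000/well) rested 5 hrs at 37C/5% CO2, then exposed to compounds in DMSO for 16 hrs. Viability was read in the same wells as intracellular ATP by luminescence, 30 min at room temperature after reagent addition.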

[14] = qHTS assay for cell viability of HEK293 cells (AID 743288; active means well fitted curve in the direction sought with a large enough effect; an effect the other way counts as inactive or inconclusive; further: nearly all actives have a fitted effect of over 50% in size; further: potency means the concentration at half of the fitted maximal effect; on max response: on the % scale 0 is the no-effect control and ±100 the full control effect); conditions: ATP luminescence (CellTiter-Glo), 18 h; max response: stronger effect = lower value
Method in brief: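 Parental HEK293 cells, 2,000 per well, preincubated at least 5 h at 37 C, then exposed to compounds in DMSO for 18 h at 37 C. Viability by CellTiter-Glo ATP luminescence after 30 min at room temperature.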

[15] = qHTS assay for cell viability of the p53RE-bla HCT-116 cell line (AID 743292; active means well fitted curve in the direction sought with a large enough effect; an effect the other way counts as inactive or inconclusive; further: nearly all actives have a fitted effect of over 55% in size; further: potency means the concentration at half of the fitted maximal effect)
Method in brief: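 Readout: CellTiter-Glo luminescence after 30 min RT. Treatment: compounds in DMSO, 16 h, 37 C. Cells: CellSensor p53RE-bla HCT-116, 4,000/well, preincubated 5 h.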

[16] = target: Nuclear receptor subfamily 1 group I member 2 (Rattus norvegicus) (UniProt Q9R1A7); assay: qHTS assay for small molecule activators of the rat pregnane X receptor (rPXR) signaling pathway (AID 651751; call rule not given here; further: 0% is about no effect); conditions: rPXR reporter cells, luciferase (One-Glo), 24 h
[17] = target: Peroxisome proliferator-activated receptor gamma (Homo sapiens) (UniProt P37231); assay: qHTS assay for small molecule agonists of peroxisome proliferator-activated receptor gamma signaling (AID 588536; active means well fitted curve in the direction sought with a large enough effect in the signal ratio, with a control signal flat, not every such curve was filed as active; the % refers to the signal ratio;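 further: 0% = DMSO basal wells and 100% = rosiglitazone at 2 µM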)
Method in brief: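 PPAR-gamma-UAS-bla HEK293 cells in medium with 1% charcoal/dextran-treated FBS were exposed to compounds for 16 h at 37 C. Beta-lactamase activity was read with CCF4 substrate (405 nm excitation, 460/530 nm emission).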

[18] = target: Vitamin D3 receptor (Homo sapiens) (UniProt P11473); assay: qHTS assay for small molecule agonists of vitamin D receptor signaling (AID 588543);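 further: 0% = DMSO basal and 100% = reference agonist control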
Method in brief: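 VDR-UAS-bla HEK293T cells, 2000/well, 2% charcoal-stripped FBS; compound titration 16 h at 37 C; CCF4 beta-lactamase ratio read. Normalized to 50 nM 1-alpha,25-dihydroxyvitamin D3 (100%) and DMSO; Hill fit gives EC50, efficacy.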

[19] = target: Thyroid hormone receptor beta (Homo sapiens) (UniProt P10828); assay: qHTS assay for small molecule agonists of thyroid hormone receptor beta signaling (AID 588545);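 further: 0% = DMSO only and 100% = 10 nM T3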
Method in brief: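 Compounds were tested as agonists in TR-UAS-bla-GripTite HEK 293 cells. After 18 hrs at 37 C, CCF4 substrate was added and fluorescence read after 2 hrs at room temperature.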

[20] = target: Estrogen receptor (Homo sapiens) (UniProt P03372); assay: qHTS assay for small molecule antagonists of estrogen receptor alpha signaling (AID 588513; active means well fitted curve in the direction sought with a large enough effect in the signal ratio, with a control signal flat, not every such curve was filed as active; the % refers to the signal ratio; further: potency means the concentration at half of the fitted maximal effect)
Method in brief: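 ER-alpha-UAS-bla GripTite HEK 293 cells in 2% charcoal/dextran-treated FBS medium; compounds titrated (1:2, duplicate), then stimulated with 0.5 nM 17-beta-estradiol for 18 h at 37C. CCF4 beta-lactamase fluorescence; Hill-fit IC50 and efficacy.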

Nuclear receptor subfamily 1 group I member 2 (Rattus norvegicus), sequence (Q9R1A7 whole entry, looked up): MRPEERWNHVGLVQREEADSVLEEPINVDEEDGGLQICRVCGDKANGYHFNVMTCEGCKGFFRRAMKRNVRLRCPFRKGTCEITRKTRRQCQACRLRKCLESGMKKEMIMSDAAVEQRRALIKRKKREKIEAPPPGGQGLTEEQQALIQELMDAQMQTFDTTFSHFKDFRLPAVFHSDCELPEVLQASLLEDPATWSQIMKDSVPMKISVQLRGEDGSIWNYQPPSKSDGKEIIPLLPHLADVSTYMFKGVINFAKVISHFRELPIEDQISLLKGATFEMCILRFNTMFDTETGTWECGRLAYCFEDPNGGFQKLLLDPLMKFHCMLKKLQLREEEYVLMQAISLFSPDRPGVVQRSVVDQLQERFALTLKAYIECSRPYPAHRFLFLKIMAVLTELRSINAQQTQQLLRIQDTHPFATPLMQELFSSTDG
Thyroid hormone receptor beta (Homo sapiens), sequence (P10828 whole entry, looked up): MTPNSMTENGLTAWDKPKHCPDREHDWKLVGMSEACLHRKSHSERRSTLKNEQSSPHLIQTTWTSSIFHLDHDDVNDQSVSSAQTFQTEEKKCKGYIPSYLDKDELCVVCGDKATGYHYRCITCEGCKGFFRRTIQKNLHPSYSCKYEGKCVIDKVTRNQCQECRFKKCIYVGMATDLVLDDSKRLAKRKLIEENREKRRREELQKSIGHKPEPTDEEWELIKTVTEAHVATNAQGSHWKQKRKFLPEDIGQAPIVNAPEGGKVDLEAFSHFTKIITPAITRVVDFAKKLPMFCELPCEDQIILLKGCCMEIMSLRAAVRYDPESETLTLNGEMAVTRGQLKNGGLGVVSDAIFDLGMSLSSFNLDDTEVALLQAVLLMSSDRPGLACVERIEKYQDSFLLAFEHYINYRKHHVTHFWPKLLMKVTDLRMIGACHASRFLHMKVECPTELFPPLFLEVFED
Peroxisome proliferator-activated receptor alpha (Homo sapiens), sequence (Q07869 whole entry, looked up): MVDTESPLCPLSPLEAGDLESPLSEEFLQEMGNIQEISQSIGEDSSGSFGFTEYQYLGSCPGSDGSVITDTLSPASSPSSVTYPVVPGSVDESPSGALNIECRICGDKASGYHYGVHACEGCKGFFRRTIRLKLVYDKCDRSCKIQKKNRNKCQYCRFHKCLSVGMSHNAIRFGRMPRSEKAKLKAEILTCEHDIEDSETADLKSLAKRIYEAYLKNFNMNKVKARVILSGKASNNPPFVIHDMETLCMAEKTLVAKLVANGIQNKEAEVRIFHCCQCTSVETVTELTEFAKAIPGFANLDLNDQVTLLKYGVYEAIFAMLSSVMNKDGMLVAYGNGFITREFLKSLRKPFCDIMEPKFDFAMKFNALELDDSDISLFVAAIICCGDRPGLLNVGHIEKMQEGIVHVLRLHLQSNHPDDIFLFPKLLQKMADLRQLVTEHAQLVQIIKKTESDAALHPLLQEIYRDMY
Peroxisome proliferator-activated receptor gamma (Homo sapiens), sequence (P37231 whole entry, looked up): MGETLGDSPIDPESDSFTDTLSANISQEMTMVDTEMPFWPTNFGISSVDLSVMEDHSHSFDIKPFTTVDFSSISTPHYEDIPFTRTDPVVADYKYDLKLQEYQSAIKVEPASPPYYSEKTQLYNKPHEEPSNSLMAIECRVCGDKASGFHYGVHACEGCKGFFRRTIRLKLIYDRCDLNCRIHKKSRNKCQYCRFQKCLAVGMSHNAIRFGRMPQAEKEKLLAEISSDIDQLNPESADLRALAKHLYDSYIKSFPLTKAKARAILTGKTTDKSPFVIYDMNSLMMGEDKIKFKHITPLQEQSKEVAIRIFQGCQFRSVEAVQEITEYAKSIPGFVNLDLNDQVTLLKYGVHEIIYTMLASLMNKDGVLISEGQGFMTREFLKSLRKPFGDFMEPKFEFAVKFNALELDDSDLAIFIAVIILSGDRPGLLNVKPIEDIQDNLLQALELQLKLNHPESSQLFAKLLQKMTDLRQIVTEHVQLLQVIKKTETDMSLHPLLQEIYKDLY
Peroxisome proliferator-activated receptor delta (Homo sapiens), sequence (Q03181 whole entry, looked up): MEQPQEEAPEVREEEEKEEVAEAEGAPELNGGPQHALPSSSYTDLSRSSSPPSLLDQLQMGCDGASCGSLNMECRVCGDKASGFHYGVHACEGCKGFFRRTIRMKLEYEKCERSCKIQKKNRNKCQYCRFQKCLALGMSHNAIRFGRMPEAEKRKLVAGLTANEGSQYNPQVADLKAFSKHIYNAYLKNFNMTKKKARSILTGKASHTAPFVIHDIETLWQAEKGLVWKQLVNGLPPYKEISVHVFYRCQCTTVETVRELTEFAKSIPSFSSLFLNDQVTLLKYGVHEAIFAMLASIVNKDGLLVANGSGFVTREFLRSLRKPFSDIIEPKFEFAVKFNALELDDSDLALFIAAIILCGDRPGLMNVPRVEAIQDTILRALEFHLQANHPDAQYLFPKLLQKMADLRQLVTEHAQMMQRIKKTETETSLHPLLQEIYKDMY
Estrogen receptor (Homo sapiens), sequence (P03372 whole entry, looked up): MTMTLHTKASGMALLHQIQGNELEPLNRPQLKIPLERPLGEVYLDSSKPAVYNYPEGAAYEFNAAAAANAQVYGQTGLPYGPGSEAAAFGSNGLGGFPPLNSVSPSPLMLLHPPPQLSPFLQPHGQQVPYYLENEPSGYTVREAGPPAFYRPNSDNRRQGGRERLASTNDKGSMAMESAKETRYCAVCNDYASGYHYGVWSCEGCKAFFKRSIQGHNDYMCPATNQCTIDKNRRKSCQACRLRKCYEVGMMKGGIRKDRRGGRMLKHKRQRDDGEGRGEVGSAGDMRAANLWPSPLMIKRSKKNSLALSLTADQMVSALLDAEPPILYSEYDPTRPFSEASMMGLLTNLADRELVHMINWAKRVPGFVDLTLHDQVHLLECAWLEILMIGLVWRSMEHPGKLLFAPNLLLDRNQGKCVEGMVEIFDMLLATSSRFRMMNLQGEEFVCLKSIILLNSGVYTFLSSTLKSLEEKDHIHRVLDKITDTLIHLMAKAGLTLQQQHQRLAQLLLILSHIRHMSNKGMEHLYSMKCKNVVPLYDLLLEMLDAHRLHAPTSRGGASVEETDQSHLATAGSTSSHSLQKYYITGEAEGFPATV
Retinoic acid receptor RXR-alpha (Homo sapiens), sequence (P19793 whole entry, looked up): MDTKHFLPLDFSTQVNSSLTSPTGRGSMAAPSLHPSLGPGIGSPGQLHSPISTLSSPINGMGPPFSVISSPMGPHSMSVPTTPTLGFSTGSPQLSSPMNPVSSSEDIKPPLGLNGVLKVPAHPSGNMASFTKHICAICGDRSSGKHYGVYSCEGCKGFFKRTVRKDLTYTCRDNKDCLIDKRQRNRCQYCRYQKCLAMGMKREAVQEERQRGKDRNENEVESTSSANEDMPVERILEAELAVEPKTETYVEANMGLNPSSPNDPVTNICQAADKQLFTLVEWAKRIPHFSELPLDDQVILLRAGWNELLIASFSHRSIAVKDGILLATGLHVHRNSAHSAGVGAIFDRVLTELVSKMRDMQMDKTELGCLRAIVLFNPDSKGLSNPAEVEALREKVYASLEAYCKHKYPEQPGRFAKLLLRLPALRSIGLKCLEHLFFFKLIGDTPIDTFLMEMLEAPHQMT
Vitamin D3 receptor (Homo sapiens), sequence (P11473 whole entry, looked up): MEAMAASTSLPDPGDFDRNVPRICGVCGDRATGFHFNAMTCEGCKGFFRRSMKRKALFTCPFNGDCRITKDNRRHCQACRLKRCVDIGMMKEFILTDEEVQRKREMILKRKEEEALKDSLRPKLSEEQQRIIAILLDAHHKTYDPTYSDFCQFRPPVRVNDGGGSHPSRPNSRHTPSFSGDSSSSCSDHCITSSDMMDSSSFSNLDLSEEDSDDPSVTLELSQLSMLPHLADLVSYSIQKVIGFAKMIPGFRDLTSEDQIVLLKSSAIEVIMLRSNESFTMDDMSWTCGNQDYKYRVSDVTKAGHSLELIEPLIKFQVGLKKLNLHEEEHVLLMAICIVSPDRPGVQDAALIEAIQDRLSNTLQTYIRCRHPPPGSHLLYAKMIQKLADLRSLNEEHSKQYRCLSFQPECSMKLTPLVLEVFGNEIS

CCOP(=O)(OCC)Oc1ccc2c(C)c(Cl)c(=O)oc2c1
inactive: Potency [1] | outcome [2] | Potency [3] | Potency [5] | max response [7] -0.0168% | activation [8] 2.64% | activation [9] 0.977% | activation [10] 0.485% | max response [11] -3.26% | Potency [12] | max response [13] -2.45% | max response [14] -8.63% | Potency [15] | max response [16] 12.3%
2.41%: max response [4]
-10.4%: max response [6]

O=C1c2ccccc2C(=O)C1C(=O)C(c1ccccc1)c1ccc(Cl)cc1 (stereo not drawn)
-2.15%: max response [6]
-4.27%: max response [4]
inactive: Potency [1] | outcome [2] | Potency [17] | Potency [3] | outcome [18] | Potency [5] | Potency [19] | max response [7] 36.5% | activation [9] -3.47% | activation [10] 3.58% | max response [11] -1.87% | Potency [12] | max response [13] -33.5% | max response [14] -28.8% | Potency [15] | max response [16] 10.4%

CCSCCSP(=O)(OC)OC
inactive: Potency [1] | outcome [2] | Potency [17] | outcome [18] | Potency [5] | max response [7] -0.524% | activation [8] 2.18% | activation [9] -0.99% | activation [10] -0.526% | max response [11] -0.363% | Potency [12] | max response [13] -6.91% | max response [14] -1.87% | Potency [15] | max response [16] -1.46%
-9.27%: max response [6]
1.71%: max response [4]

CCOP(=O)(NC(C)C)Oc1ccc(S(C)(=O)=O)c(C)c1 (stereo not drawn)
-11.4%: max response [6]
inactive: Potency [1] | outcome [2] | Potency [17] | Potency [3] | outcome [18] | Potency [19] | max response [7] 6.87% | activation [8] 0.006% | activation [9] -0.438% | activation [10] 1.16% | max response [11] -2.16% | Potency [12] | max response [13] -4.32% | max response [14] -9.88% | Potency [15] | max response [16] 4.77%

CC(C)(C)OOC(C)(C)c1ccc(C(C)(C)OOC(C)(C)C)cc1
-9.77%: max response [4]
inactive: Potency [1] | outcome [2] | Potency [3] | outcome [18] | Potency [5] | Potency [19] | max response [7] -5.44% | activation [8] 0.499% | activation [9] 0.854% | activation [10] 0.613% | max response [11] 0.719% | Potency [12] | max response [13] -7.74% | max response [14] -8.57% | Potency [15] | max response [16] 4.08%
-15.9%: max response [6]

CCOP(=S)(OCC)SCCl
inactive: Potency [1] | Potency [17] | Potency [3] | outcome [18] | activation [8] 0.473% | activation [9] -1.72% | activation [10] 0.0178% | max response [11] -3.54% | Potency [12] | max response [13] -13.5% | Potency [15] | max response [16] -4.02%

CNC(=S)S
inactive: Potency [20] | outcome [2] | Potency [17] | Potency [3] | outcome [18] | Potency [5] | max response [7] -13.7% | activation [8] -4.42% | activation [9] -2.14% | activation [10] 0.794% | max response [11] -2.07% | Potency [12] | max response [13] -4.46% | max response [14] -18% | Potency [15] | max response [16] 0.745%
-10.7%: max response [6]
-26.8%: max response [4]

CNC(=O)Oc1cc(C)c(SC)c(C)c1
inactive: outcome [2] | Potency [17] | Potency [3] | outcome [18] | Potency [19] | activation [8] -3.45% | activation [9] -0.568% | activation [10] 0.0661% | max response [11] 0.9% | Potency [12] | max response [13] -13.2% | Potency [15]
active: Potency [1] 25.1 µM

O=Cc1cccc(Oc2ccccc2)c1
1.81%: max response [6]
inactive: Potency [20] | outcome [2] | Potency [3] | outcome [18] | Potency [5] | Potency [19] | max response [7] 1.63% | activation [9] -0.909% | activation [10] -0.398% | max response [11] 4.39% | Potency [12] | max response [13] 2.38% | max response [14] -4.08% | Potency [15] | max response [16] 0.0469%
6.44%: max response [4]

CC1(C)CN=C(NN=C(/C=C/c2ccc(C(F)(F)F)cc2)/C=C/c2ccc(C(F)(F)F)cc2)NC1
inactive: activation [10] -13.3% | max response [11] -2.05% | Potency [12]
active: Potency [20] 14.1 µM [inhibitor] | Potency [13] 25.1 µM | Potency [14] 44.7 µM | Potency [15] 50.1 µM

[Ga]#[As]
inactive: Potency [1] | outcome [2] | Potency [17] | Potency [3] | Potency [5] | Potency [19] | max response [7] 6.85% | activation [8] -1.62% | activation [9] -0.5% | activation [10] 0.963% | max response [11] -1.03% | Potency [12] | max response [13] -2.5% | max response [14] -2.89% | Potency [15] | max response [16] -5.29%
-11%: max response [6]
-5.43%: max response [4]

Clc1ccc(-c2cc(Cl)c(Cl)cc2Cl)cc1Cl
inactive: Potency [1] | Potency [17] | Potency [3] | Potency [19] | max response [7] 4.83% | activation [8] -5.87% | activation [9] 5.08% | activation [10] 1.74% | max response [11] 0.243% | Potency [12] | max response [13] 3.45% | max response [14] -23.9% | Potency [15] | max response [16] -1.84%
-9.16%: max response [6]

CCCCC(O)(Cn1cncn1)c1ccc(Cl)cc1Cl (stereo not drawn)
-3.36%: max response [6]
inactive: Potency [1] | outcome [18] | max response [7] -17.2% | activation [8] -5.41% | activation [9] 0.388% | activation [10] 2.7% | max response [11] 9.57% | Potency [12] | max response [13] -0.171% | max response [14] -16.7% | Potency [15]

Source: PubChem BioAssay (NCATS)
